# Assay results reported in PubChem BioAssay (NCI).
# Compounds without any hit were thinned out: in the full panel of roughly 83,000, 20% have a hit.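 A percent growth of 40 corresponds to 60% growth inhibition; 0 means no net growth; -100 means all cells died. Active threshold: below 10.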 Values without a mark were called inactive. Active and inactive are the calls of the source.
# Key:
# Test in all cases: NCI-60 one-dose screen, 48 h (100 = growth as untreated, 0 = no growth, -100 = all killed)
# Settings in all cases: 10 µM unless noted
# SR leukemia = system: SR leukemia
# RPMI-8226 leukemia = system: RPMI-8226 leukemia
# OVCAR-8 ovarian = system: OVCAR-8 ovarian
# OVCAR-5 ovarian = system: OVCAR-5 ovarian
# OVCAR-4 ovarian = system: OVCAR-4 ovarian
# SK-OV-3 ovarian = system: SK-OV-3 ovarian
# IGROV1 ovarian = system: IGROV1 ovarian
# OVCAR-3 ovarian = system: OVCAR-3 ovarian
# HS 578T breast = system: HS 578T breast
# NCI/ADR-RES ovarian = system: NCI/ADR-RES ovarian
# T-47D breast = system: T-47D breast
# BT-549 breast = system: BT-549 breast
# MDA-MB-435 melanoma = system: MDA-MB-435 melanoma
# SW-620 colon = system: SW-620 colon
# MCF7 breast = system: MCF7 breast
# HCT-116 colon = system: HCT-116 colon
# HCC-2998 colon = system: HCC-2998 colon
# KM12 colon = system: KM12 colon
Compound,growth (SR leukemia),growth (RPMI-8226 leukemia),growth (OVCAR-8 ovarian),growth (OVCAR-5 ovarian),growth (OVCAR-4 ovarian),growth (SK-OV-3 ovarian),growth (IGROV1 ovarian),growth (OVCAR-3 ovarian),growth (HS 578T breast),growth (NCI/ADR-RES ovarian),growth (T-47D breast),growth (BT-549 breast),growth (MDA-MB-435 melanoma),growth (SW-620 colon),growth (MCF7 breast),growth (HCT-116 colon),growth (HCC-2998 colon),growth (KM12 colon)
O=C1/C(=C/c2cccc(F)c2)CN(C(=O)C(Cl)Cl)C/C1=C\c1cccc(F)c1,-15.8% (active),-31.3% (active),-48.3% (active),-63.6% (active),-36.9% (active),29.8%,-77.2% (active),-92.2% (active),-13.7% (active),-3.11% (active),-26.5% (active),-81.1% (active),-90.2% (active),-63.2% (active),-46.7% (active),-82.8% (active),-86.5% (active),-74.3% (active)
CCn1cc(C(=O)NNC(=S)Nc2ccc(C)cc2)c(=O)c2ccc(C)nc21,104%,98.9%,95.6%,107%,102%,106%,95.7%,103%,95.8%,95.6%,88.1%,97.1%,101%,99.2%,97.2%,93%,92.7%,103%
O=C1C(Cl)=C(Nc2ccc(S(=O)(=O)N3CCOCC3)cc2)C(=O)c2ccccc21,-3.16% (active),21.2%,70%,38.1%,86%,81.3%,62.5%,72.8%,79.2%,90%,69.8%,45.9%,88.1%,32.5%,58.9%,4.7% (active),106%,64.5%
Cc1cccc(CNc2c3ccccc3nc3ccccc23)c1,-2.88% (active),-20.4% (active),20.3%,35.8%,27.9%,45.3%,19.5%,30.8%,30.3%,25.7%,25.3%,67.3%,29.1%,17.2%,6.23% (active),9.81% (active),3.58% (active),25.6%
COc1ccc(C/C(C)=C(/c2ccc(OCCN(C)C)cc2)c2ccc(OC(=O)NCc3ccccc3)cc2)cc1,-46% (active),32.9%,77.4%,92%,78.4%,81.4%,85.3%,63.9%,56.2%,77.2%,51.7%,82.5%,74.4%,61.5%,21.2%,52.1%,66.6%,72.6%
N#CC1=C(N)Oc2c(sc3c(Br)cccc23)C1c1ccc(Cl)cc1 (stereo unspecified),4.58% (active),12.6%,23%,26.3%,61.2%,27.1%,27.2%,0.89% (active),26.4%,0.969% (active),26.3%,41%,-23.2% (active),27.3%,10%,13.7%,10.9%,26.4%
COc1cc(OC)c(/C=C/C(=O)c2c(OC)cccc2OC)c(OC)c1,23.3%,16.7%,24.2%,4.82% (active),68.4%,21.7%,-1.35% (active),-42.2% (active),88.7%,-22.1% (active),30.1%,7.43% (active),-22% (active),17.7%,25.1%,9.06% (active),0.761% (active),8.59% (active)
CC(=O)O[C@@H]1C[C@]2(C(C)C)O[C@@]1(C)[C@@H]1CCC(C)=C1[C@@H]2OC(=O)/C=C/c1ccccc1,73.6%,76.6%,67.5%,98.1%,79.1%,89.3%,94.9%,89.7%,20%,71.9%,76.8%,105%,91.9%,90.6%,83.9%,88.5%,103%,92.8%
Cc1ccc(C)n1-c1ccccc1-n1c(C)ccc1C,93.2%,148%,102%,118%,105%,109%,92.9%,120%,117%,116%,91.2%,104%,94.1%,139%,101%,104%,115%,117%
CN(C)CC1CCC(CN(C)C)C1=O (stereo unspecified),59.7%,62.2%,105%,122%,115%,105%,115%,132%,105%,117%,106%,110%,121%,86.9%,93.7%,93.9%,114%,115%
CC(=O)/C(=C\c1c(-c2ccccc2)[nH]c2ccccc12)S(C)(=O)=O,-25.2% (active),-32.2% (active),40.9%,78.3%,-29.6% (active),35.9%,54.1%,-54.6% (active),3.31% (active),-19.5% (active),1.27% (active),4.06% (active),-42.7% (active),13.7%,6.97% (active),21.2%,36.8%,4.04% (active)
CC(C)=CCC[C@](C)(O)[C@H]1CC[C@]2(C)[C@@H]1CC[C@@H]1[C@@]3(C)C/C(=C/c4ccco4)C(=O)C(C)(C)[C@@H]3CC[C@]12C,113%,101%,104%,102%,106%,109%,107%,103%,94.5%,104%,97.8%,98.1%,97.4%,99.1%,97.2%,97.4%,105%,106%
CCC(C)N(CCNc1cc(OC)cc2cccnc12)CC(C)C (stereo unspecified),85.4%,70.3%,90.9%,99.6%,16.4%,95.1%,53.6%,65.2%,110%,83.5%,6.53% (active),106%,109%,85.5%,12.6%,66.9%,96%,97.5%
CC(C)(C)[Si](C)(C)OC1[C@@H](CNC(=O)NC(=O)NC(N)=O)O[C@@H](n2cnc3c(NC(=O)Nc4ccccc4)ncnc32)[C@H]1O[Si](C)(C)C(C)(C)C (stereo partly specified),40.8%,69.1%,23%,96.1%,66.7%,65.4%,78.4%,68.4%,77.1%,85.3%,82.8%,95.4%,68.9%,55.9%,57.9%,20.5%,85.8%,61.5%
COC(=O)Nc1nc2ccc(S(=O)c3ccccc3)cc2[nH]1 (stereo unspecified),23.4%,75.6%,80.3%,92.8%,84.4%,81.1%,67.8%,57.9%,62%,53.3%,89.1%,77.9%,-33.4% (active),27.2%,44.1%,39.4%,74.1%,31.6%
O=C(NCCNc1nccc(Nc2ccc(S(=O)(=O)Nc3ccccn3)cc2)n1)c1cccc([N+](=O)[O-])c1,84.7%,96.1%,104%,93%,89.9%,100%,106%,108%,108%,104%,89%,96.9%,103%,102%,88.5%,90.4%,109%,99%
O=C1NC(=C(Cl)Cl)/C(=N\S(=O)(=O)NCc2ccccc2)N1,65.3%,75.6%,94.6%,98.4%,108%,97.1%,102%,105%,122%,109%,52%,97.8%,95.8%,111%,74.4%,94.2%,127%,62.9%
